Unmarked numbers belong to inactive results. Inconclusive results are not listed. Calls of active or inactive are those of the source. Calls come from the whole dose curve; as a rule, active = well fitted curve in the direction sought with a large enough effect in the repeat runs; inconclusive = weak or mixed curves; inactive = no such curve, though single readings can be large; an effect the other way counts as inactive or inconclusive.

This is an account of results in PubChem BioAssay (Tox21).

The nature of test [1]: Human pregnane X receptor (PXR) small molecule agonists, qHTS cell viability counter screen (AID 1346977). Note: nearly all actives have a fitted effect of over 50% in size. In outline:
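After a 5hr pre-incubation, PXR-Luc HepG2 cells received compounds plus positive control in DMSO and were kept 24hr at 37C. Cell viability was quantified by fluorescence from CellTiter-Fluor added for the final hour.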

A short description of test [2]: Caspase-3/7 induction in HepG2 cells by small molecules, qHTS assay (AID 1346978). Note: nearly all actives have a fitted effect of over 15% in size. The method in brief:
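Caspase-3/7 induction was measured by Caspase-Glo 3/7 luminescence (30 min, room temperature) after a 17 hr compound exposure of wild-type HepG2 cells seeded at 2,000 per well and pre-incubated 5 hr.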
(In general: In qHTS, concentration-response curves come from the screen itself.)

The nature of test [3]: Caspase-3/7 induction in CHO-K1 cells by small molecules, qHTS cell viability counter screen (AID 1346979). Note: nearly all actives have a fitted effect of over 35% in size. In outline:
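Multiplexed with Caspase-Glo 3/7 in CHO-K1 cells, this counter screen added CellTiter-Fluor after 16hr of compound exposure and recorded fluorescence 1hr later.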

Test [4] can be described thus: Caspase-3/7 induction in CHO-K1 cells by small molecules, qHTS assay (AID 1346980). Note: nearly all actives have a fitted effect of over 15% in size. The method in brief: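 Luminescent Caspase-Glo 3/7 read (30min, room temperature) quantified apoptosis induction. Cells were wild-type CHO-K1, treated with compound for 17hr at 37 C and 5% CO2.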
Test [5] can be described thus: Caspase-3/7 induction in HepG2 cells by small molecules, qHTS cell viability counter screen (AID 1346981). Note: series mostly up to about 92 µM; nearly all actives have a fitted effect of over 30% in size. In outline: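 In this quantitative HTS counter screen, compounds delivered in DMSO were left on unmodified HepG2 cells for 16 hr at 37 C. Viability was then determined fluorometrically with CellTiter-Fluor, in parallel with caspase-3/7 induction in the same wells.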

Test [6] deals with Nuclear receptor subfamily 1 group I member 2 (Homo sapiens) (UniProt O75469). Put plainly: Human pregnane X receptor (PXR) small molecule agonists, qHTS assay (AID 1346982). Note: nearly all actives have a fitted effect of over 35% in size. Note: potency is the fitted concentration of half-maximal effect. In outline:
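Reporter HepG2 cells expressing PXR-Luc are cultured in charcoal-stripped FBS (5%), treated with compounds for 24 hr at 37 C, and assayed by ONE-Glo luminescence after 30 min at room temperature.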

The target in test [7] is Cytochrome P450 2D6 (Homo sapiens) (UniProt P10635). Put plainly: Cytochrome P450 Family 2 Subfamily D Member 6 (CYP2D6) small molecule antagonists: luciferase reporter qHTS assay (AID 1671196). Note: nearly all actives have a fitted effect of over 50% in size. Note: potency is the fitted concentration of half-maximal effect. In outline:
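Test chemicals meet CYP2D6 plus proluciferin substrate (10 min, RT); NADPH regenerating solution then drives turnover for 1 h. Detection reagent halts the reaction; luminescence measured after 20 min.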
(In general: In a reporter assay the amount or activity of a reporter protein is the signal.)

Test [8] addresses Cytochrome P450 2C19 (Homo sapiens) (UniProt P33261). Put plainly: Cytochrome P450 Family 2 Subfamily C Member 19 (CYP2C19) small molecule antagonists: luciferase reporter qHTS assay (AID 1671197). Note: nearly all actives have a fitted effect of over 65% in size. Note: potency is the fitted concentration of half-maximal effect. In outline: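 Luminescent readout of CYP2C19 activity: luciferin product detected 20 min after adding detection reagent. Before that, compound and enzyme-substrate mix preincubated 10 min at room temperature; NADPH-regenerating system started a 1 h, 37C reaction. Ketoconazole as positive control.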

In test [9] the target is Cytochrome P450 2C9 (Homo sapiens) (UniProt P11712). Briefly: Cytochrome P450 Family 2 Subfamily C Member 9 (CYP2C9) small molecule antagonists: luciferase reporter qHTS assay (AID 1671198). Note: nearly all actives have a fitted effect of over 50% in size. Note: potency is the fitted concentration of half-maximal effect. The method in brief:
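Enzyme-substrate mix preincubated with compound 10 min at room temperature; reaction started with NADPH regeneration solution, 1 h 37C. Luminescent luciferin product read after 20 min detection reagent.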

For test [10], the target named is Cytochrome P450 1A2 (Homo sapiens) (UniProt P05177). Put plainly: Cytochrome P450 Family 1 Subfamily A Member 2 (CYP1A2) small molecule antagonists: luciferase reporter qHTS assay (AID 1671199). Note: nearly all actives have a fitted effect of over 50% in size. Note: potency is the fitted concentration of half-maximal effect. The method in brief:
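Steps: enzyme-substrate mix dispensed; test compounds and furafylline control pinned in; 10 min room temperature; NADPH regeneration solution added, 1 h; reaction stopped with luciferin detection reagent; luminescence read after 20 min.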

Test [11] has as its target Voltage-gated inwardly rectifying potassium channel KCNH2 (Homo sapiens) (UniProt Q12809). Briefly: Human Ether-a-go-go-Related Gene (hERG) channel small molecule antagonists: fluorescence cell-based qHTS assay (AID 1671200). In outline: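 Cell line hERG-U2OS; dye FluxOR II, 1 h RT dark; Tl+ stimulus; ex 480/em 540 nm, read each second for 2 min.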
A general note: hERG is a cardiac potassium channel; its block is linked to QT prolongation.

Test [12] deals with Cytochrome P450 3A4 (Homo sapiens) (UniProt P08684). Briefly: Cytochrome P450 Family 3 Subfamily A Member 4 (CYP3A4) small molecule antagonists: luciferase reporter qHTS assay (AID 1671201). Note: nearly all actives have a fitted effect of over 50% in size. Note: potency is the fitted concentration of half-maximal effect. In outline:
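Room-temperature assay throughout: 10 min compound–enzyme/substrate preincubation, 1 h reaction after NADPH regeneration solution, 20 min detection. Luciferin formed from proluciferin substrate is quantified by luminescence.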

Chain of Cytochrome P450 2D6 (Homo sapiens) (P10635 whole entry, looked up): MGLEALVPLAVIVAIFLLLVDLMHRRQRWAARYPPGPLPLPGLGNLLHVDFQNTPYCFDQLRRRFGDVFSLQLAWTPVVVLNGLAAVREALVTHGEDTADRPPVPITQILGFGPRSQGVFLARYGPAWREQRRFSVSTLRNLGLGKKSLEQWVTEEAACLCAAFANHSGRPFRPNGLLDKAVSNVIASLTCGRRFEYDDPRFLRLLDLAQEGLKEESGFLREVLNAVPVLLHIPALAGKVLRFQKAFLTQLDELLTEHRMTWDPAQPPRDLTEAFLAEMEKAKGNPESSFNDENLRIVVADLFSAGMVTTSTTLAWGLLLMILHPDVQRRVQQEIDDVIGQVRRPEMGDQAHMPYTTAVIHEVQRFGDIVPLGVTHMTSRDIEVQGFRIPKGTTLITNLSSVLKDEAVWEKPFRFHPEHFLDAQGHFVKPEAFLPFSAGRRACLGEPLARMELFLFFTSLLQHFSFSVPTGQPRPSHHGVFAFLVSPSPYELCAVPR
Chain of Cytochrome P450 2C9 (Homo sapiens) (P11712 whole entry, looked up): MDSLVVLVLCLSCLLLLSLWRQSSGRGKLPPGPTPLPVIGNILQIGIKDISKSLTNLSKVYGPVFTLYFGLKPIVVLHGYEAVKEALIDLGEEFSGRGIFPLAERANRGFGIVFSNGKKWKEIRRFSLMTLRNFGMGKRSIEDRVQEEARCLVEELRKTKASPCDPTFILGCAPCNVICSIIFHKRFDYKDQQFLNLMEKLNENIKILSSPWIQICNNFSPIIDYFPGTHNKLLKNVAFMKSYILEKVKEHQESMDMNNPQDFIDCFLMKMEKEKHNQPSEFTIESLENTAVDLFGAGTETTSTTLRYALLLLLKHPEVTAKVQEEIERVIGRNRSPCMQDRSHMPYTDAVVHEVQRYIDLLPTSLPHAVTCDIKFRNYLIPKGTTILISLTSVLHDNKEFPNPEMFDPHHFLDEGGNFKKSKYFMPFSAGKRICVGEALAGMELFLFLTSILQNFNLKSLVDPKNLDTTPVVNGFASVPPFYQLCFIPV
Chain of Nuclear receptor subfamily 1 group I member 2 (Homo sapiens) (O75469 whole entry, looked up): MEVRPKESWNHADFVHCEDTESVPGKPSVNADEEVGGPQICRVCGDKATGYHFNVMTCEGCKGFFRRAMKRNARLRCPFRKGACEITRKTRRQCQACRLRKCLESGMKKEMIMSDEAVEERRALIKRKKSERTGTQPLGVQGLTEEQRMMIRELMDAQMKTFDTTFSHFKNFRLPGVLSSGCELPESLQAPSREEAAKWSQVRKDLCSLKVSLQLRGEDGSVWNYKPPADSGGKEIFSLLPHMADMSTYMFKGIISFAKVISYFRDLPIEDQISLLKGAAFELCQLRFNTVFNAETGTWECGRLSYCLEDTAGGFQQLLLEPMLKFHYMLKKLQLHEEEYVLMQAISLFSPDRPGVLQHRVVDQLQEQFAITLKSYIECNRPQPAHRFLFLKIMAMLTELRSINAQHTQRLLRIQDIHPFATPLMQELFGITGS
Chain of Cytochrome P450 2C19 (Homo sapiens) (P33261 whole entry, looked up): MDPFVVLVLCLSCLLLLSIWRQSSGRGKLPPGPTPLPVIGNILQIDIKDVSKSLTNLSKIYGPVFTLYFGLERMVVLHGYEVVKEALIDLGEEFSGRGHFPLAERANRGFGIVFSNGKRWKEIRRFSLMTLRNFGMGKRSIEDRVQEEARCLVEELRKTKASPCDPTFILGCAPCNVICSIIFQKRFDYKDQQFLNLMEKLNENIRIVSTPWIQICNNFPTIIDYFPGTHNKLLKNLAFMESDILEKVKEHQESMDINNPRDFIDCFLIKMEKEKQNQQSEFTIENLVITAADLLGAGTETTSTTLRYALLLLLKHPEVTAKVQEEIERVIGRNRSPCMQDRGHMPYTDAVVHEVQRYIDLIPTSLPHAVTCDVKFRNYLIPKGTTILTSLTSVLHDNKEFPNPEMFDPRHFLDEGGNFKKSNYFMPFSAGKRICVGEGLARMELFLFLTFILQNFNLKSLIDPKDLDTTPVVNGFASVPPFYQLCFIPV
Chain of Voltage-gated inwardly rectifying potassium channel KCNH2 (Homo sapiens) (Q12809 whole entry, looked up): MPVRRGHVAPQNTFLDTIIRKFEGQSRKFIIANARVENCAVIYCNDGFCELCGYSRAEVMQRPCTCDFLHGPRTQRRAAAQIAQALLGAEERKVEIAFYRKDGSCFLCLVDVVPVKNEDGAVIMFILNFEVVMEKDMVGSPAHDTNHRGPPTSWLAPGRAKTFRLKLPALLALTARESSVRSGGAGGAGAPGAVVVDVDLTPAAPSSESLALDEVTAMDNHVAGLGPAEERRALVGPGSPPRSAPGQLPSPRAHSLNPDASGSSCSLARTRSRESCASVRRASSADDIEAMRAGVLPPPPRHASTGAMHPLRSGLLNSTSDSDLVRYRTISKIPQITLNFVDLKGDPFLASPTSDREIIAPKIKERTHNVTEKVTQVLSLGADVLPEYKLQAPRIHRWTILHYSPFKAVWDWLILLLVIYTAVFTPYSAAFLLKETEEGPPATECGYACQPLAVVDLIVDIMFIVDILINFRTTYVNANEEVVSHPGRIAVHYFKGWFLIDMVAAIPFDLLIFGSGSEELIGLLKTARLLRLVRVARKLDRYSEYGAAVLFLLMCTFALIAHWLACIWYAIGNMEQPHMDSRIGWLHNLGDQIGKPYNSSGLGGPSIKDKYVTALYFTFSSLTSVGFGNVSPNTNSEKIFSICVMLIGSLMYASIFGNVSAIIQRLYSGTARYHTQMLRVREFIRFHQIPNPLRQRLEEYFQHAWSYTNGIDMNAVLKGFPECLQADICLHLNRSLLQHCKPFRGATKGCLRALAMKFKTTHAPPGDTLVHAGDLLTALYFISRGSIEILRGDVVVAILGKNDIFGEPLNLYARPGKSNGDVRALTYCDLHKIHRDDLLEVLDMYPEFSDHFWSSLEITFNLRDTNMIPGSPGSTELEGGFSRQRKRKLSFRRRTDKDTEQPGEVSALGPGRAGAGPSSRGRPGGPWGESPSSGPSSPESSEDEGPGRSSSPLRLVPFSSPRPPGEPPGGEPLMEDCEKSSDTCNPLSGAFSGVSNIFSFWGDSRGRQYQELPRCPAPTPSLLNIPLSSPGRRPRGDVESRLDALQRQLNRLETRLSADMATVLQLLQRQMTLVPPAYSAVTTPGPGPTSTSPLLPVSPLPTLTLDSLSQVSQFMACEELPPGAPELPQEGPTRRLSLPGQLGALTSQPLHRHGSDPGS
Chain of Cytochrome P450 1A2 (Homo sapiens) (P05177 whole entry, looked up): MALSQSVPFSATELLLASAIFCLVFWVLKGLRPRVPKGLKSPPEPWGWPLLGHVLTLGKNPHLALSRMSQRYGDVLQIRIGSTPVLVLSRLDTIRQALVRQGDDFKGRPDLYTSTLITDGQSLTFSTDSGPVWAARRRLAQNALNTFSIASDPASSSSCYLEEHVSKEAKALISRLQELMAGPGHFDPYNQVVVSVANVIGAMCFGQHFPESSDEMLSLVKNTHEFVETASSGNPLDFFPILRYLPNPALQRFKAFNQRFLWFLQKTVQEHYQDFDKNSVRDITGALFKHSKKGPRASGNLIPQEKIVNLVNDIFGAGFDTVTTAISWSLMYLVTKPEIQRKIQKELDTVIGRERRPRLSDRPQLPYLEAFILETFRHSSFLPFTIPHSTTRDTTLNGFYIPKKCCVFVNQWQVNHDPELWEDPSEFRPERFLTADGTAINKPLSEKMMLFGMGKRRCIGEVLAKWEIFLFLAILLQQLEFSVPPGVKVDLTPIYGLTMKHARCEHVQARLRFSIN
Chain of Cytochrome P450 3A4 (Homo sapiens) (P08684 whole entry, looked up): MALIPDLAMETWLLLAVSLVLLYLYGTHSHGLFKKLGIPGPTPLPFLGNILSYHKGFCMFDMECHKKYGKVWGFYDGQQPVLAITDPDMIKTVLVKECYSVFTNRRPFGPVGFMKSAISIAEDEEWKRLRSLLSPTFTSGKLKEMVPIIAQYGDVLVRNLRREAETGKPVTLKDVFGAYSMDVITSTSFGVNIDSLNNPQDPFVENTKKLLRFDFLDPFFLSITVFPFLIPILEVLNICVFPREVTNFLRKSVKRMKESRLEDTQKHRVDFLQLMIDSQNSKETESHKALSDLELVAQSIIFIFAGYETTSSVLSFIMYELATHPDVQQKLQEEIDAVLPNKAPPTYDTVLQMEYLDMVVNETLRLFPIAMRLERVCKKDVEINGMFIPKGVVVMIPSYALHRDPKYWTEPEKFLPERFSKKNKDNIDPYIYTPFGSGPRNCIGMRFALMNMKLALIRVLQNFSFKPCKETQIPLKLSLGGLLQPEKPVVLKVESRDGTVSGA

Consider `CNCCO`, for which the Potency result in test [1], in test [3], in test [5], in test [6], in [7] and in test [8] was “inactive” each time. In addition, the Potency entry in [9], in test [10], in [11] and in [12] was “inactive” each time. In addition, the outcome in test [2] and in test [4] was inactive.
In the case of `CCCCCCCCCCCCSC`, the Potency entry in [1], in test [3], in [5], in [6], in test [7] and in [8] was “inactive” in each case. Moreover, the Potency result in test [9] and in [12] was “inactive” each time. Further, the result in [2] and in test [4] was inactive.
Regarding `C=C(C)C(=O)OCC(O)CO` (stereo unspecified), the Potency result in test [1], in [3], in test [5], in test [6], in [7] and in [8] was “inactive” throughout. The Potency result in test [9], in [10], in test [11] and in [12] was “inactive” throughout. For the same compound, the outcome in test [2] and in test [4] was inactive.
Regarding `CC1CCC(CO)CC1` (stereo unspecified), the Potency result in [1], in test [3], in test [5], in test [6], in [7] and in test [8] was “inactive” throughout. In addition, the Potency result in test [9], in test [10], in test [11] and in [12] was “inactive” throughout. Moreover, the result in test [2] and in [4] was inactive.
In the case of `CC(C)CC(C)(N)C#N` (stereo unspecified), the Potency result in test [1], in test [3], in test [5], in [6], in [7] and in [8] was “inactive” throughout. Moreover, the Potency entry in test [9], in test [10], in test [11] and in test [12] was “inactive” in each case. For the same compound, the result in [2] and in test [4] was inactive.
As for `COc1ccccc1OCC1CNC(=O)O1` (stereo unspecified), the Potency entry in test [1], in test [3], in test [5], in [6], in [7] and in test [8] was “inactive” each time. Moreover, the Potency entry in [9], in test [10], in test [11] and in test [12] was “inactive” throughout. Also, the result in [2] and in test [4] was inactive.
In the case of `C1CCC2(CCCCO2)OC1`, the Potency entry in [1], in [3], in [5], in test [6], in [7] and in test [8] was “inactive” throughout. For the same compound, the Potency entry in test [9], in test [10], in test [11] and in test [12] was “inactive” throughout. Moreover, the call in test [2] and in [4] was inactive.
As to `CC(=O)c1ccccc1[N+](=O)[O-]`, the Potency result in [1], in [3], in test [5], in test [7], in test [8] and in test [9] was “inactive” each time. Besides, the Potency result in [11] and in test [12] was “inactive” in each case. Moreover, the compound was classed as inactive in test [2] and in test [4]. For the same compound, the Potency is 30.1 µM (active) in test [6] and 39.2 µM (active) in test [10].
As for `NC(CCC(=O)O)C(=O)O` (stereo unspecified), the Potency entry in [1], in test [3], in test [5], in test [6], in test [8] and in [9] was “inactive” in each case. The Potency entry in [10], in test [11] and in test [12] was “inactive” in each case. Besides, the compound was called inactive in test [2] and in test [4]. Besides, the Potency in test [7] was 31 µM (active).
Turning to `O=C(O)CCSCCC(=O)O`, the Potency entry in test [1], in test [3], in [5], in test [6], in test [7] and in [8] was “inactive” throughout. For the same compound, the Potency result in test [9], in test [10], in test [11] and in [12] was “inactive” each time. Moreover, the outcome in [2] and in test [4] was inactive.
For `CCOC(=O)C1=NOC(c2ccccc2)(c2ccccc2)C1`, the Potency result in test [1], in [3], in test [5], in [7] and in test [12] was “inactive” each time. Moreover, the call in test [2] and in test [4] was inactive. The Potency was 68.6 µM (active) in [6], 20 µM (active) in test [8] and 7.1 µM (active) in test [9].
As to `CN(C)CCCN(C)CCCN(C)C`, the Potency entry in test [1], in test [3], in test [5], in [6], in [7] and in test [8] was “inactive” in each case. Besides, the Potency entry in test [9], in test [11] and in test [12] was “inactive” throughout. Also, the result in test [2] and in [4] was inactive.
Turning to `C=CC(C)(CCC=C(C)C)OC(=O)CC` (stereo unspecified), the Potency result in [1], in test [3], in test [5], in test [6], in [7] and in test [11] was “inactive” each time. The compound was called inactive in [2] and in test [4]. For the same compound, the Potency in test [8] was 35.6 µM (active); in test [9], 31.7 µM (active); in test [12] it was 28.3 µM (active).
`CCOC(=O)CCC(=O)OCC`: the Potency entry in test [1], in test [3], in test [5], in test [6], in test [7] and in test [8] was “inactive” each time. Besides, the Potency result in [10], in test [11] and in [12] was “inactive” each time. Also, the compound was classed as inactive in test [2] and in [4]. Besides, the Potency in [9] was 35.6 µM (active).
For the compound `COc1ccnc(CS(=O)c2nc3cc(OC(F)F)ccc3[nH]2)c1OC` (stereo unspecified), the Potency result in test [1], in test [3] and in test [5] was “inactive” each time. In addition, the compound was called inactive in test [2] and in [4]. Moreover, the Potency in [6] is 24.5 µM (active); in test [7] it was 12.7 µM (active); in [8], 8.99 µM (active); in test [10], 35.8 µM (active).
As for `CC(C)(CCC(=O)O)C(=O)O`, the Potency entry in [1], in test [3], in test [5], in [6], in [7] and in test [8] was “inactive” each time. Moreover, the Potency result in test [9], in [11] and in test [12] was “inactive” each time. Further, the compound was classed as inactive in [2] and in test [4]. Further, the Potency in test [10] was 28.6 µM (active).
On to `OCCc1ccccn1`, for which the Potency entry in test [1], in [3], in test [5], in test [6], in [7] and in test [8] was “inactive” throughout. Moreover, the Potency entry in test [9], in [10], in [11] and in test [12] was “inactive” throughout. Further, the call in test [2] and in [4] was inactive.
For the compound `CC(CO)(CO)[N+](=O)[O-]`, the Potency result in test [1], in test [3], in [5], in test [6], in [7] and in [8] was “inactive” throughout. For the same compound, the Potency result in test [9], in test [10], in [11] and in test [12] was “inactive” throughout. The call in test [2] and in [4] was inactive.
As for `COc1c(N2CCNC(C)C2)c(F)cc2c(=O)c(C(=O)O)cn(C3CC3)c12` (stereo unspecified), the Potency entry in test [1], in test [3], in test [5], in test [6], in test [7] and in test [8] was “inactive” each time. Further, the Potency entry in test [9], in test [10], in test [11] and in [12] was “inactive” in each case. Also, the outcome in test [2] and in test [4] was inactive.
In the case of `CC(CC=O)CC(C)(C)C` (stereo unspecified), the Potency result in test [1], in [3], in [5], in [7], in test [8] and in [10] was “inactive” in each case. Further, the Potency result in test [11] and in [12] was “inactive” throughout. For the same compound, the outcome in test [2] and in [4] was inactive. The Potency in test [6] was 54.5 µM (active).
Consider `CCCCCCCCN1CCCC1=O`, for which the Potency result in test [1], in test [3], in test [5], in test [7], in [11] and in [12] was “inactive” throughout. The compound was classed as inactive in [2] and in test [4]. The Potency in [6] was 24.3 µM (active); in test [8] it was 10 µM (active); in test [10], 39.9 µM (active).
